SENP8 block-1 = SENP8 protease inhibitors, primary screen, biochemical, luminescence; inhibition, % at 10 µM; purified SENP8, Z-RLRGG-aminoluciferin cleavage; Sentrin-specific protease 8 (Homo sapiens), Q96LD8; actives 1.2% (n = 330,000); in the data active = inhibition above about 50%
C8 TRAIL sens = viability loss with TRAIL in NB7+C8 cells, primary screen, TRAIL sensitizer project, cell-based, ATPlite luminescence; inhibition (viability loss, TRAIL sensitization), % at 10 µM; actives 1% (n = 360,000); AID 624354, 2012;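 active = compounds causing at least 50% loss of cell viability in the single-dose screen, relative to plate controls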
PPC-1+TRAIL kill = compounds killing PPC-1 cancer cells with TRAIL present, primary screen, TRAIL potentiator project, ATPLite luminescence, uHTS. actives 0.41% (n = 220,000). PPC-1 cells + TRAIL, ATPLite viability luminescence. cell killing (% activity), % at 4 µM or 5 µM;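 active = cell killing above 50% in the first pass at 4 µM, then a duplicate retest at 5 µM averaging 50% or more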;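 also: plate controls were cells with TRAIL plus DMSO for no effect and medium-only wells lacking cells for full effect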
SENP6 inh = SENP6 protease inhibitors, primary screen, biochemical, luminescence, uHTS. actives 1.8% (n = 330,000). Recombinant SENP6 catalytic domain, aminoluciferin luminescence. Sentrin-specific protease 6 (Homo sapiens), Q9GZR1. inhibition, % at 10 µM;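 active = inhibition above about 50% at the single tested dose, limit read from the data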;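 also: plate controls were DMSO wells with enzyme for no effect and DMSO wells lacking enzyme for full effect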
SENP7 block = SENP7 protease inhibitors, primary screen, biochemical, luminescence, uHTS | actives 1.5% (n = 330,000) | inhibition, % at 5 µM | Sentrin-specific protease 7 (Homo sapiens), Q9BQF6 | recombinant SENP7, Z-RLRGG-aminoluciferin luminescence, 40 min;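 active = inhibition above about 50% at the single test dose, limit read from the data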;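 also: plate controls were DMSO with enzyme for no effect and no enzyme buffer wells for full effect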
Target sequence (Q9BQF6 706-1050 limits assumed): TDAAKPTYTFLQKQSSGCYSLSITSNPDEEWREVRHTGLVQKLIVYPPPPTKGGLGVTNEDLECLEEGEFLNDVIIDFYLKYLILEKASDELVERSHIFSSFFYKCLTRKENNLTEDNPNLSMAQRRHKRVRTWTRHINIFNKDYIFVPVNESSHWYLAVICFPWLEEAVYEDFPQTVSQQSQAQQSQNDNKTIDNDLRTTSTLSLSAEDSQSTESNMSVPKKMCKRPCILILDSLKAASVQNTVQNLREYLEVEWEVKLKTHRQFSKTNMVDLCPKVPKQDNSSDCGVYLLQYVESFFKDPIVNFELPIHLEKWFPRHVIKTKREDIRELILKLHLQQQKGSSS
SENP8 block-2 = human SENP8 protease inhibitors, primary screen, biochemical, fluorescence, Nedd8 protein substrate, uHTS | Sentrin-specific protease 8 (Homo sapiens), Q96LD8 | recombinant SENP8 | inhibition, % at 20 µM | actives 0.64% (n = 360,000); in the data active = inhibition mostly above about 40%, no sharp cut-off; inactive = mostly below about 27%
SENP8 conf = SENP8 protease inhibitors, retest, confirmation, biochemical, luminescence, single concentration. Recombinant SENP8, Z-RLRGG-aminoluciferin luminescence, 60 min. inhibition, % at 12.5 µM. actives 40% (n = 6,200). shares compounds with SENP7 block;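 active = mean inhibition across replicates above about 50%, limit read from the data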
SENP6 confirm = SENP6 protease inhibitors, confirmation, biochemical, luminescence, single concentration | shares compounds with SENP7 block | recombinant SENP6, Z-RLRGG-aminoluciferin luminescence | inhibition, % at 12.5 µM | actives 58% (n = 6,200) | AID 488915, 2010
SENP7 confirm = SENP7 protease inhibitors, retest, confirmation, biochemical, luminescence, single concentration | inhibition, % at 12.5 µM | recombinant SENP7, Z-RLRGG-aminoluciferin luminescence, 40 min | AID 488917, 2010 | shares compounds with SENP7 block | actives 69% (n = 6,200)
Casp3 SENP sel = caspase-3 protease inhibitors, confirmation, selectivity assay for SENP inhibitor project, biochemical, single concentration; inhibition, % at 12.5 µM; actives 60% (n = 6,200); purified caspase-3, Z-DEVD-aminoluciferin luminescence, 60 min; AID 488918, 2010; shares compounds with SENP7 block;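 active = mean inhibition above about 50%, limit read from the data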;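 also: plate controls were enzyme with DMSO for no effect and wells without caspase-3 for full effect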
Target sequence (P42574 28-227 limits assumed): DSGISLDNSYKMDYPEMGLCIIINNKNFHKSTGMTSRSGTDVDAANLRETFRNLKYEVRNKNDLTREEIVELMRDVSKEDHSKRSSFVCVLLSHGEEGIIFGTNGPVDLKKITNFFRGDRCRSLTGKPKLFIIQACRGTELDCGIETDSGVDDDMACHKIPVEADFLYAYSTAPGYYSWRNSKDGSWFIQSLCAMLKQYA
Luc interf = luminescence interference (SENP counter-screen). AID 488919. Pre-incubated SENP8/Z-RLRGG-aminoluciferin, luciferase luminescence interference. shares compounds with SENP7 block. actives 39% (n = 6,200). inhibition, % at 12.5 µM;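 active = mean inhibition above about 50% when retested at one dose, limit read from the data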;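 also: plate controls were DMSO wells with completed reaction for no effect and substrate without enzyme for full effect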
An asterisk follows results filed as active; nt = no result given. Hits are enriched below; roughly 3% of the tested compounds scored in any of these assays.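 The calls were made as follows, unless noted: active = mean inhibition above about 50% in the one-dose retest (limit read from the data); inactive = the rest.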

SMILES	SENP8 block-1	C8 TRAIL sens	PPC-1+TRAIL kill	SENP6 inh	SENP7 block	SENP8 block-2	SENP8 conf	SENP6 confirm	SENP7 confirm	Casp3 SENP sel	Luc interf
C/C=C/c1ccc(OCCCCn2cncn2)c(OC)c1	7.2	-4.3	12.9	-5.5	-1.4	2.5	nt	nt	nt	nt	nt
O=C(NCc1ccncc1)C(=O)NCC1OCCN1S(=O)(=O)c1ccccc1 (stereo not given)	nt	11.3	nt	nt	nt	-0.7	nt	nt	nt	nt	nt
CC(C)c1ccc(NC(=S)Nc2cccc3ccccc23)cc1	33.4	6.7	nt	42.5	7.6	-396.0	nt	nt	nt	nt	nt
Cc1cc(C)c(NC(=O)CSc2nnnn2-c2cccnc2)c(C)c1	-6.1	0.1	nt	-10.8	0.4	7.7	nt	nt	nt	nt	nt
CC1=NN(c2ccc(C)cc2)C(=O)/C1=C\c1ccc(Br)s1	2.3	3.9	29.2	12.1	21.5	8.8	nt	nt	nt	nt	nt
CCCCCCc1cc2cc(C(=O)Nc3cccc(OC)c3)c(=O)oc2cc1O	-10.7	29.1	-25.9	-13.2	-4.5	-275.9	nt	nt	nt	nt	nt
CSc1nsc(/C=C/Nc2ccc(Cl)cc2)c1C#N	22.9	-10.8	5.2	54.5*	7.3	-219.8	-11.0	-4.6	2.5	1.9	-2.5
COc1ccc(S(=O)(=O)NC(=O)C2(C)CCN2C(=O)COc2ccc(Cl)cc2)cc1OC (stereo not given)	nt	-2.6	nt	nt	nt	16.5	nt	nt	nt	nt	nt
COc1ccccc1CNC(=O)c1cccc(NC(=O)c2ccccc2)c1	-2.2	0.2	14.1	93.5*	4.5	16.8	-6.0	-10.7	2.7	1.1	1.6
Cc1[nH]n(-c2ccccc2)c(=O)c1-c1ccc(Cl)cc1	3.3	-9.8	24.0	2.4	3.2	-19.0	nt	nt	nt	nt	nt
COc1cc(/C=N/NC(=O)c2cc(-c3c(C)nn(-c4ccccc4)c3C)n[nH]2)ccc1O	7.6	0.9	-1.4	9.5	10.1	-145.7	nt	nt	nt	nt	nt
Brc1ccc(-c2nnc(-c3ccc4c(c3)OCO4)o2)o1	-9.1	41.8	37.7	35.3	61.2*	-276.6	7.0	8.3	19.6	38.9	15.3
COc1ccc(-c2nnc(-c3cccs3)o2)cc1OC	44.5	11.4	24.2	62.8*	68.3*	-317.9	58.3*	56.5*	85.5*	81.4*	20.4
O=C(CN1C(=O)c2ccccc2S1(=O)=O)c1ccc(F)cc1	9.3	31.2	-7.1	11.2	9.3	24.2	nt	nt	nt	nt	nt
CC1ON=C(c2cccc3ccccc23)N(C)C1=O (stereo not given)	nt	4.9	nt	nt	nt	0.3	nt	nt	nt	nt	nt
CS(=O)(=O)Nc1ccc(C(=O)Nc2ccccc2Cl)cc1	-2.3	-8.7	12.3	-11.9	3.1	-38.8	nt	nt	nt	nt	nt
Cc1ccc(NC(=O)c2ccccn2)c(Br)c1	72.3*	21.2	11.9	82.3*	73.1*	9.5	66.0*	82.8*	79.3*	64.2*	34.4
CCCCNC(=O)C(c1ccc(OCC(=O)OC)c(C(=O)OC)c1)N(CCOC)C(=O)CCCCCN1C(=O)NC(c2ccc(-c3ccccc3)cc2)C(C(=O)OCc2ccccc2)=C1C (stereo not given)	0.2	nt	-4.3	-11.5	-5.5	nt	nt	nt	nt	nt	nt
C/C(=N/OC(=O)c1ccc(F)cc1)c1ccc(C)cc1	55.4*	-2.9	14.8	60.4*	71.0*	19.9	12.5	8.0	17.6	17.4	5.3
COc1ccc(CN=C2Nc3ccccc3CS2)cc1	79.5*	14.3	31.7	91.9*	84.6*	6.1	86.3*	86.5*	96.7*	81.3*	87.5*
Nc1cc(=O)nc2cn[nH]n12	nt	2.9	nt	nt	nt	2.8	nt	nt	nt	nt	nt
COc1ccc(OCC(=O)Nc2cccc(-c3nc4ccccc4[nH]3)c2)cc1	61.4*	8.7	23.4	74.4*	75.5*	-20.5	76.7*	75.7*	92.4*	58.1*	78.8*
O=C(CCCN1C(=O)/C(=C/c2ccc3c(c2)OCO3)SC1=S)Nc1ccc(C(=O)O)cc1	85.8*	7.6	nt	92.6*	78.1*	29.3	-13.4	3.4	13.6	16.4	16.3
C[C@@H]1CN([C@H](C)CO)C(=O)CCCn2nncc2CO[C@H]1CN(C)C	nt	-18.9	nt	nt	nt	11.2	nt	nt	nt	nt	nt
Cc1csc2nc(CSc3ccc(Cl)cc3)cn12	46.0	15.6	-3.4	79.7*	53.4*	11.2	77.5*	76.7*	91.7*	67.3*	72.1*
SMILES	SENP8 block-1	C8 TRAIL sens	PPC-1+TRAIL kill	SENP6 inh	SENP7 block	SENP8 block-2	SENP8 conf	SENP6 confirm	SENP7 confirm	Casp3 SENP sel	Luc interf
Cc1cccc(C(=O)Nc2ccc3ccccc3c2)c1	73.4*	19.1	nt	83.0*	74.9*	6.6	74.0*	75.9*	93.9*	57.9*	29.9
O=C(/C=C/c1c[nH]c2ccccc12)c1ccccc1	-0.6	22.6	17.1	24.6	-4.9	-265.1	nt	nt	nt	nt	nt
N#C/C(=C(/O)c1cccc(F)c1)c1nc2ccccc2s1	76.8*	-3.4	-12.5	91.1*	56.2*	1.5	57.9*	58.8*	71.7*	76.9*	35.2
O=C(NC(=O)c1ccccc1)Nc1ccc(Cl)cn1	-0.1	23.4	nt	26.5	72.3*	-2.0	-1.8	3.7	15.4	36.1	1.1
NC(=O)CSc1ccc(-c2ccc(F)cc2)nn1	-1.5	-5.2	-8.1	-6.7	-2.4	15.9	nt	nt	nt	nt	nt
Cc1ccc(NC2=C(N3CCOCC3)C(=O)c3ccccc3C2=O)cc1	68.4*	55.6*	4.3	79.6*	35.1	70.8*	71.8*	82.6*	72.4*	87.7*	28.8

Screening data from PubChem BioAssay.
